In the library only some 4.5% were active in any assay of this set; here they are far more common.
hcDAF12 agonist – H. contortus DAF-12 nuclear receptor activators, primary screen, cell-based, luminescence, HEK293, lit1-tk-luc reporter; HEK293 hcDAF-12 lit1-tk-luc reporter; 0% DMSO, 100% Δ7-dafachronic acid; 370,000 tested, 1.4% active; activation, % at 6.8 µM;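 active = activation above the mean of all tested compounds plus 3 SD, cut at about 5.5% in these data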;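 also: 100% = response to 3 µM Δ7-dafachronic acid high control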
FXN GAA850 act – FXN promoter activators, primary screen, cell-based, luciferase luminescence, HEK293 lucGAA850; HEK293 lucGAA850 FXN promoter luciferase reporter, 24 h; percent of 10 µM SAHA response; 360,000 tested, 0.56% active; activation, % at 6 µM; AID 540364, 2011;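 active = activation above the average of all compounds screened plus 3 SD, cutoff fixed separately per campaign, cut at about 7.5% in these data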;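 also: 0% = DMSO wells and 100% = 10 µM SAHA wells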
hgDAF12 agonist – H. glycines DAF-12 receptor agonists, primary screen, cell-based, luminescence, HEK293, GAL4 fusion, UAS-luciferase. HEK293 GAL4-hgDAF12 UAS-luciferase reporter, agonist luminescence; normalized to butyrate control. Nuclear hormone receptor DAF-12 (Heterodera glycines), GAL4 fusion. activation, % at 6.8 µM. 370,000 tested, 1.8% active;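 active = activation above a cutoff set at the mean of all screened compounds plus 3 SD, cut at about 10% in these data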;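 also: 0% = DMSO wells and 100% = sodium butyrate wells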
ssDAF12 agonist – S. stercoralis DAF-12 nuclear receptor activators, primary screen, cell-based, luminescence, HEK293, GRIP1 co-expression, lit1-tk-luc; 370,000 tested, 1% active; HEK293 ssDAF-12/GRIP1 lit1-tk-luc reporter; % of 3 µM dafachronic acid response; AID 652126, 2013; Nuclear hormone receptor DAF-12 (Strongyloides stercoralis); activation, % at 6.8 µM;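 active = activation above the mean over all tested compounds plus 3 SD, cut at about 0.9% in these data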;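 also: 0% = DMSO-only wells and 100% = 3 µM delta7-dafachronic acid wells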
DAX1 inh-1 – DAX1 (NR0B1) inhibitors, primary screen, cell-based, HEK293, Gal4-DAX1, luciferase luminescence; 340,000 tested, 0.99% active; Nuclear receptor subfamily 0 group B member 1 (Homo sapiens), P51843; HEK293 Gal4-DAX1 luciferase reporter; inhibition, % at 6.75 µM;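 active = inhibition above the mean over all tested compounds plus 3 SD, cut at about 4.2% in these data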;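 also: 0% = DAX1-transfected cells with DMSO and 100% = empty-vector control cells with DMSO; inhibition shows as a rise in luminescence from relieved DAX1 repression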
DAX1 inh-2 – DAX1 (NR0B1) inhibitors on StAR promoter, primary screen, cell-based, luminescence, SF-1 (NR5A1), full-length DAX-1 | HEK293T StAR-luciferase reporter, SF-1/DAX-1 repression relief | inhibition, % at 6.8 µM | 370,000 tested, 1.1% active | AID 652010, 2013;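 active = inhibition above the mean over all tested compounds plus 3 SD, cut at about 3.6% in these data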;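 also: 0% = DAX-1 cells with DMSO and 100% = cells lacking DAX-1 with DMSO; higher inhibition means more luminescence from relief of DAX-1 repression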
hgDAF12 ag – H. glycines DAF-12 receptor agonists, confirmation, cell-based, luminescence, HEK293, GAL4-LBD fusion; HEK293 GAL4-hgDAF12 luciferase reporter, agonist mode; percent of butyrate response; shares compounds with hgDAF12 agonist; 3,300 tested, 80% active; AID 743050, 2013; activation, % at 6.8 µM;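 active = mean activation over triplicate wells above the hit cutoff derived from the earlier primary screen, cut at about 11% in these data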;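 also: 0% = DMSO low control and 100% = 2 mM sodium butyrate high control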
LXR ag 2 – LXR agonists, Gal4 luciferase reporter, confirmation, counter-screen for hgDAF-12 agonist project, cell-based, luminescence, HEK293, H. glycines campaign | shares compounds with hgDAF12 agonist | 24 h | activation, % at 6.8 µM | 3,300 tested, under 10 active;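 active = mean activation of the triplicate above a set limit carried over from the primary screen, none filed active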
Target sequence (P55055 whole entry, looked up, the tested form may be a part): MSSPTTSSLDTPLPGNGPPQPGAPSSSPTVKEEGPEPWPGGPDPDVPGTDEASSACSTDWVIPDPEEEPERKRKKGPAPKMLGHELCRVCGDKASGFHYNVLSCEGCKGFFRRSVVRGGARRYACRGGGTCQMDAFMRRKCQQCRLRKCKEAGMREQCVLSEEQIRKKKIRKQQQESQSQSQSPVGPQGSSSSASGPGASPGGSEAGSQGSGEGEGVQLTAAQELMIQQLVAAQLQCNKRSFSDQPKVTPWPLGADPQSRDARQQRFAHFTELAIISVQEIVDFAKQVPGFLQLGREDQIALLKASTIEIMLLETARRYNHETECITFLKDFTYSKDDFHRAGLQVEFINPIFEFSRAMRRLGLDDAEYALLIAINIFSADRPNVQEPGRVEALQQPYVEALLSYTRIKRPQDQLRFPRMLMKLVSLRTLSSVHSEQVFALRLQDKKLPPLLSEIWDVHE
An asterisk follows results filed as active; . = not tested or not shown.

SMILES	hcDAF12 agonist	FXN GAA850 act	hgDAF12 agonist	ssDAF12 agonist	DAX1 inh-1	DAX1 inh-2	hgDAF12 ag	LXR ag 2
CC(C)=CCC/C(C)=C/CNCC(=O)N1c2ccccc2[C@]2(C)C[C@@H]3C(=O)N(C/C=C(\C)CCC=C(C)C)CC(=O)N3[C@H]12	0.3	.	-1.0	-0.1	.	1.0	.	.
COc1cc(NC(=O)C/C(C)=N/NC(=O)Cc2ccc(Cl)cc2)c(OC)cc1Cl	-2.0	1.9	-4.4	-0.8	-0.2	0.0	.	.
CCN(CC)CCNC(=O)c1ccc2c(c1)NC(=O)c1ccccc1S2	1.6	5.6	0.0	-1.0	1.4	0.8	.	.
Cn1c(SCC2CCCCC2)nnc1-c1ccco1	1.3	.	14.5*	0.2	.	1.3	14.6*	0.4
CCOC(=O)c1ccccc1NC1c2ccccc2C(=O)N1c1ccc(C)cn1 (stereo not given)	2.7	1.8	15.2*	0.2	1.0	2.7	6.3	0.2
Cc1ccccc1C(=O)NC1CCCCCCC1	3.6	4.6	14.6*	1.0*	2.4	1.6	12.2*	0.7
Clc1ccc(-c2nnc(-c3ccccc3Cl)o2)cc1	3.7	4.3	13.5*	-0.4	2.4	2.5	19.2*	1.1
Cc1ccc(NC2=CC(=O)C(=O)c3ccccc32)cc1	5.4	3.2	6.0	0.4	-0.4	-0.7	.	.
CCC(=O)N[C@H]1C[C@@H]2O[C@@H](CO)CC[C@@H]2O[C@@H]1CCc1ccc(-c2cccc(OC)c2)cc1	0.1	.	1.1	-1.2	.	-0.7	.	.
COc1ccc(CN(CC(=O)NCc2ccc3c(c2)OCO3)C(=O)c2csnn2)cc1	0.3	-0.5	-0.9	-0.5	0.2	-0.3	.	.
CCN1CCN(C(=O)c2ccc(-c3nc4ccccc4s3)s2)CC1	3.8	6.2	17.4*	0.8	2.5	4.3*	11.2*	0.8
CCN(CC)c1ccc(/C=N/NC(=O)c2ccco2)cc1	5.3	0.6	16.7*	0.4	-2.5	1.4	20.8*	0.8
CCn1c(SCC(=O)c2ccccc2)nc2ccccc2c1=O	0.9	3.4	2.5	-1.3	-0.9	-0.6	.	.
Cn1c(N)c(C(=O)Nc2ccc3ccccc3c2)sc1=S	3.1	6.6	15.3*	-1.2	2.6	1.8	12.7*	0.5
CCc1ccc(C(=O)CN2CCSC2=N)cc1	5.6*	1.8	19.8*	0.7	1.5	3.4	16.6*	0.7
CCOC(=O)C1=NN(c2ccccc2C)C2=NC(C)=C(C(=O)OC)C(c3cccc(OC)c3)N12 (stereo not given)	-2.8	0.1	2.7	-1.2	-1.0	0.7	.	.
CCc1ccc(NC(=O)Nc2cccs2)cc1	4.1	-0.3	14.3*	-0.5	2.1	1.4	18.1*	0.6
COc1ccc(C(=O)Nc2cccc(C(=O)NCc3ccco3)c2)cc1	-1.2	1.1	0.5	-1.6	0.9	0.5	.	.
NC(=S)N/N=C\c1ccc(-c2cccc(Cl)c2Cl)o1	3.4	0.7	3.9	-0.9	0.2	-1.2	.	.
